# Results taken from PubChem BioAssay.
# The source made the active and inactive calls.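 Rule for the calls, unless noted: active = inhibition of the reporter signal at or above 50%; inactive = inhibition below 50%.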
# How the values were obtained:
# [1] = inhibitors of TNFa-induced NFkB p65 translocation, primary screen, imaging, HUVEC, MLSMR starter and 10KST1 sets (AID 438;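 active = inhibition above 20% together with a positive visual image hit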;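 note: compound added about 3h40 before a 20 min TNFalpha stimulation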;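 for inhibition: signal is the nuclear over cytoplasmic p65 intensity ratio per well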); conditions: HUVEC TNFa-induced p65 nuclear translocation; cell count: measured here: nuclei count (cytotoxicity indicator), at 2.08 µM; inhibition: at 2 µM, stronger effect = higher value, 0% TNFa-plus-vehicle, 100% no-TNFa wells
# [2] = reduction of polyQ htt aggregates in cells – imaging, exon1htt(103Q)mCFP cells, high-content imaging, primary screen (AID 483;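 active = visual image review flags a hit and inhibition of aggregation exceeds 20%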;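 note: compound exposure lasted 3 days before fixation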;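 for nuclei count: percent of the per-plate median nuclei count of sample wells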); conditions: exon1htt(103Q)mCFP cell line, aggregate imaging, at 2 µM; inhibition of aggregation: stronger effect = higher value; nuclei count: measured here: cell count, toxicity
# [3] = endothelial E-selectin expression blockers – imaging, HUVEC, immunofluorescence, MLSMR starter and 10KST1 sets, primary screen (AID 487;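 active = visually confirmed hit in the image check and inhibition above 20%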;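 for inhibition: signal is fraction of cell area covered by stained E-selectin grains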;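 for nuclei count: 100% = median nuclei count of all wells on the same plate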); conditions: HUVEC TNFalpha-induced E-selectin immunofluorescence imaging, at 2 µM; inhibition: stronger effect = higher value; nuclei count: measured here: cell number, toxicity
# [4] = molecular target: Voltage-gated potassium channel subunit beta-2 (Rattus norvegicus) (UniProt P62483); assay: inhibitors of rat Kvbeta2 reductase activity – biochemical, NADPH fluorescence, primary screen (AID 622;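 active = fluorescence slope higher than the sample average by over 3 SD, cut at about -0.22 in these data, passing the limit was not always enough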;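 note: slope of raw intensity against log time taken from 70 to 1610 s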); conditions: recombinant KvBeta, 4-cyanobenzaldehyde reduction, at 10 µM, stronger effect = higher value
# [5] = molecular target: Voltage-gated potassium channel subunit beta-2 (Rattus norvegicus) (UniProt P62483); assay: enhancers of rat Kvbeta2 NADPH turnover – biochemical, NADPH fluorescence, primary screen (AID 623;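 active = NADPH fluorescence slope more negative than the mean of all samples by about 3 SD, 99.7% confidence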;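 note: fluorescence intensity change per second fitted from 20 to 320 s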); conditions: Recombinant KvBeta, NADPH fluorescence decrease slope, 10 min; at 10 µM; stronger effect = lower value
# [6] = molecular target: Alpha-2C adrenergic receptor (Homo sapiens) (UniProt P18825); assay: compounds altering alpha2C-coupled GIRK flux – cell-based, HEK293 alpha2C/GIRK1/2, thallium flux, primary screen (AID 624;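 active = fluorescence slope after compound addition differing from the mean of all screened samples at 99.7% confidence, in either direction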;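 note: slope of fluorescence ratio to pre-addition baseline per second over 15 to 24 s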); conditions: thallium flux BTC fluorescence, at 10 µM, actives lie on both sides
# [7] = blockers of RIG-like receptor reporter activation – cell-based, Sendai virus stimulus, luciferase, 10K MLSCN set, TLR/RLR signaling modifier project, primary screen (AID 602276;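 active = inhibition at or above 50% at 10 µM; inactive = inhibition below 50%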;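 note: firefly luciferase from ISG56 promoter only with Renilla not read in this screen; 0% = Sendai virus plus DMSO and 100% = medium plus DMSO without virus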); conditions: HEK293 RL24 IRF3 luciferase reporter, at 10 µM, stronger effect = higher value
# [8] = TLR3 IRF3 reporter activation blockers – cell-based, poly I:C stimulus, luciferase, 10K MLSCN set, primary screen (AID 602277); conditions: HEK293-TLR3 RL24 IRF3 luciferase reporter, at 10 µM, stronger effect = higher value
# Chain of Alpha-2C adrenergic receptor (Homo sapiens) (P18825 whole entry, looked up): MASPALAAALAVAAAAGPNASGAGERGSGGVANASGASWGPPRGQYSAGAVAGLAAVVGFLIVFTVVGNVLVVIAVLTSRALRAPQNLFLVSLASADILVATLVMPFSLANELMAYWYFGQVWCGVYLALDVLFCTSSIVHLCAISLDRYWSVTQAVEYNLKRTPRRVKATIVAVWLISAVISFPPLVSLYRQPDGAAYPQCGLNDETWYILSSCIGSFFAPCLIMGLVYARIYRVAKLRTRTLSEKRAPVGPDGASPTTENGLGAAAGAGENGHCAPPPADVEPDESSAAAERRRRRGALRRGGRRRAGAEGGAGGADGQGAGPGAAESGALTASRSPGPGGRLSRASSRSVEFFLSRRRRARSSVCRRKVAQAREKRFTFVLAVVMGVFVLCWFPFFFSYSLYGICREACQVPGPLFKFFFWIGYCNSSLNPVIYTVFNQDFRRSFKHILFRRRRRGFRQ
# Chain of Voltage-gated potassium channel subunit beta-2 (Rattus norvegicus) (P62483 whole entry, looked up): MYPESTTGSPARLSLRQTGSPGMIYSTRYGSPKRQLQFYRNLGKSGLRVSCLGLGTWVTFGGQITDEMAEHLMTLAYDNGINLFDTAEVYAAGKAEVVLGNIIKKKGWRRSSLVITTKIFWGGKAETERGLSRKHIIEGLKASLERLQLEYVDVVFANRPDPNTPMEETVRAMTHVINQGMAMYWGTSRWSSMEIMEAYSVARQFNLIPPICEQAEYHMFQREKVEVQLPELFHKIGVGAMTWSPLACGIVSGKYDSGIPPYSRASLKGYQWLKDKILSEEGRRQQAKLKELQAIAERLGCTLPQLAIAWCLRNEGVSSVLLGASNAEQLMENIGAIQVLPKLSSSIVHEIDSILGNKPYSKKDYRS
Structure (SMILES),cell count [1],inhibition [1],inhibition of aggregation [2],nuclei count [2],inhibition [3],nuclei count [3],fluorescence slope [4],NADPH fluorescence slope [5],slope [6],inhibition [7],inhibition [8]
CCOC(=O)c1ccc(S(=O)(=O)Nc2cc(C(C)(C)C)no2)cc1,551,-10.3% (inactive),5.8% (inactive),108%,-194% (inactive),152%,-0.612 (inactive),5.6e-06 (inactive),0.00811 (inactive),-7.27% (inactive),-2.9% (inactive)
Cc1nnc(NCCc2ccccc2)n(N)c1=O,806,-5.5% (inactive),-21.2% (inactive),106%,-35% (inactive),121%,-0.514 (inactive),4.9e-06 (inactive),0.00506 (inactive),2.54% (inactive),5.29% (inactive)
COc1ccc(-n2ncc3c(NCCCN4CCOCC4)ncnc32)cc1,340,1.4% (inactive),-6.2% (inactive),116%,1.8% (inactive),118%,-0.59 (inactive),-5.4e-05 (inactive),0.00402 (inactive),44.5% (inactive),7.05% (inactive)
Cc1cc(C)cc(N2C(=O)CC(N3CCOCC3)C2=O)c1 (stereo not given),459,3% (inactive),-4.9% (inactive),105%,38.6% (inactive),98.8%,-0.355 (inactive),3e-05 (inactive),0.00693 (inactive),13.8% (inactive),32.5% (inactive)
Cc1ccc(NC(=O)c2ccccc2F)nc1,336,-8.1% (inactive),0.7% (inactive),123%,-16.4% (inactive),111%,-0.374 (inactive),-6.3e-05 (inactive),0.00526 (inactive),-16.7% (inactive),-41.6% (inactive)
CC(=O)c1cccc(S(=O)(=O)NCC(c2ccco2)N2CCCCC2)c1 (stereo not given),707,-2% (inactive),-10% (inactive),107%,-140% (inactive),145%,-0.62 (inactive),-1.6e-05 (inactive),0.0049 (inactive),5.82% (inactive),6.55% (inactive)
COc1cc(C(=O)Nc2cccc(-c3nncn3C)c2)cc(OC)c1OC,416,7.6% (inactive),22.2% (inactive),76.5%,-52.3% (inactive),102%,-0.303 (inactive),-2.8e-05 (inactive),0.00614 (inactive),14.3% (inactive),14.5% (inactive)
CCOc1ccc2nc(NC(=O)C3CCCN(S(=O)(=O)c4c(C)noc4C)C3)sc2c1 (stereo not given),674,-4% (inactive),-0.7% (inactive),108%,-7.3% (inactive),114%,-0.592 (inactive),-1.1e-05 (inactive),0.00699 (inactive),-4.49% (inactive),-47.9% (inactive)
CCCn1c(SCC(=O)N2CCN(c3ccccc3)CC2)nc2ccccc2c1=O,331,-8.5% (inactive),-6.7% (inactive),101%,23.2% (inactive),124%,-0.595 (inactive),3.4e-07 (inactive),0.00536 (inactive),-9.23% (inactive),-10.6% (inactive)
CC(C)OC(=O)CN1C(=O)C(C)(C)Oc2ccc(C(=O)NC3CC3)cc21,537,-6.7% (inactive),18% (inactive),104%,-11.5% (inactive),102%,-0.496 (inactive),-7.2e-05 (inactive),0.00477 (inactive),14.5% (inactive),17.5% (inactive)
CCc1[nH]nc2c1C(c1cccc(OC(=O)N3CCOCC3)c1)C(C#N)=C(N)O2 (stereo not given),393,-20.5% (inactive),-8.9% (inactive),98.5%,9.4% (inactive),87.2%,-0.563 (inactive),-2e-05 (inactive),0.00573 (inactive),20.6% (inactive),22.7% (inactive)
CC1CCCCN1S(=O)(=O)c1ccc(NC(=O)c2cccs2)cc1 (stereo not given),678,-14.6% (inactive),25.4% (inactive),86.3%,-25.1% (inactive),104%,-0.431 (inactive),9.2e-06 (inactive),0.00361 (inactive),-0.562% (inactive),5.71% (inactive)
Cc1c(C(=O)NCc2cccnc2)oc2ccc(S(=O)(=O)N3CCCCC3)cc12,614,-17% (inactive),37.3% (active),117%,-47.2% (inactive),107%,-0.448 (inactive),-0.000103 (inactive),0.00545 (inactive),19.5% (inactive),21.4% (inactive)
O=c1c2ccccc2nc(SCc2nnc(-c3ccccc3Br)o2)n1-c1ccccc1,379,2.9% (inactive),5.3% (inactive),63.9%,-18.3% (inactive),104%,-0.573 (inactive),-4.9e-05 (inactive),0.00444 (inactive),0.607% (inactive),1.7% (inactive)
O=C(C1CC1)N1CCC(c2nc(-c3ccc(S(=O)(=O)NCC4CCCO4)cc3)no2)CC1 (stereo not given),334,-3% (inactive),-20.7% (inactive),143%,-43.6% (inactive),91.9%,-0.491 (inactive),3.5e-06 (inactive),0.00666 (inactive),-27.5% (inactive),-49.4% (inactive)
COc1ccc(OCCOC(=O)c2cccs2)cc1,367,14.9% (inactive),-30.1% (inactive),100%,-11.5% (inactive),112%,-0.604 (inactive),7.3e-06 (inactive),0.00778 (inactive),-2.79% (inactive),4.6% (inactive)
Cc1cc(=O)n2nc(N3CCC(C(=O)N4CCN(Cc5ccccc5)CC4)CC3)sc2n1,450,-1% (inactive),-0.2% (inactive),113%,-31.7% (inactive),103%,-0.329 (inactive),-5.5e-05 (inactive),0.00533 (inactive),7.85% (inactive),3.68% (inactive)
O=C(CC1CCS(=O)(=O)C1)Nc1ccc[nH]c1=O (stereo not given),475,-4.7% (inactive),-4.6% (inactive),63.8%,42.5% (inactive),49%,-0.41 (inactive),-6.4e-05 (inactive),0.0024 (inactive),16.2% (inactive),8.75% (inactive)
Cc1nc2c(-c3ccccc3)c(C)nn2c(C)c1CCC(=O)O,586,6.1% (inactive),8.1% (inactive),73%,-61.1% (inactive),103%,-0.492 (inactive),-2.4e-05 (inactive),0.00603 (inactive),13.6% (inactive),20% (inactive)
Cc1sc(NC(=O)CSc2nc(N)n(CC(=O)c3ccccc3)n2)c(C#N)c1C,403,-0.8% (inactive),-21.4% (inactive),111%,-61.6% (inactive),111%,-0.612 (inactive),-2.1e-05 (inactive),0.00622 (inactive),-14.5% (inactive),-21.2% (inactive)
